CCT chaperon mod = cytosolic chaperonin activity modulation. purified chaperonin ATPase assay, HTRF ADP detection, 30 min. activity change, % (test concentration not listed), hits read low. hit rate 0.3% among 360,000; in the data active means activity change below about -30%
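Enzyme 40 or 20 nM (batch-dependent) in Tris pH 7.4/KCl/MgCl2/DTT; cpd 76 uM single point; ATP 10 uM; 30 min 37 °C; Transcreener ADP HTRF detection, 30 min RT; ratio 665/615.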
PLK1 PBD block = blocks phosphopeptide binding to human PLK1 polo-box domain; Plk1 PBD binding of FITC phosphopeptide, fluorescence polarization; Potency, µM, usual class: inhibitors; hit rate 2.8% among 360,000; AID 720504; further: series mostly up to about 57 µM; nearly all actives have a fitted effect of over 65% in size
VDR inhibitor = blocks the human vitamin D receptor; VDR-SRC2-3 peptide fluorescence polarization, 2 h; hit rate 0.93% among 400,000; Potency, µM, usual class: inhibitors
Target sequence (P11473 whole entry, looked up): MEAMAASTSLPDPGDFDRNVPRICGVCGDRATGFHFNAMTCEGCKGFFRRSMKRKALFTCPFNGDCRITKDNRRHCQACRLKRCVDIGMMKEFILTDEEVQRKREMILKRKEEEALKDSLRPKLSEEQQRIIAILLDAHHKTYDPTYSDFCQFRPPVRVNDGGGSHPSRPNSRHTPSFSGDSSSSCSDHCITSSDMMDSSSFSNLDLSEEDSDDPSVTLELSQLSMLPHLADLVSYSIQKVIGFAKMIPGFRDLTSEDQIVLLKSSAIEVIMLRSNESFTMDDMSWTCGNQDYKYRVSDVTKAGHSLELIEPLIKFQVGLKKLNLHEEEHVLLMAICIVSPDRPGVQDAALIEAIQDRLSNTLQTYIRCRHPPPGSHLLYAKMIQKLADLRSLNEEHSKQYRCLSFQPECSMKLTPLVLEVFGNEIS
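The screen uses fluorescence polarization to detect compounds that interfere with recruitment of the SRC2-3 coactivator peptide to VDR; plates are read after 2 h at room temperature.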
Sfp inh = Sfp phosphopantetheinyl transferase inhibition. Q9F4F7. Biochemical Sfp PPTase activity, qHTS. Potency, µM, usual class: inhibitors. hit rate 3.5% among 310,000. AID 1490;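 further: the enzyme is Sfp with the accession as filed and its product quenches rhodamine fluorescence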
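With Hepes-Na pH 7.6 buffer containing 10 mM MgCl2, Sfp (15 nM) modified BHQ-2-YbbR (12.5 uM) using rhodamine-CoA (5 uM). Two reads 30 minutes apart at 525/598 nm yielded each well's rate.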
G9a block = G9a (human) methyltransferase inhibition; Q96KQ7; G9a H3K9 monomethylation, AlphaScreen, 2 h; Potency, µM (titrated, usually from 102 µM), hits mostly inhibitors; hit rate 8.8% among 350,000; AID 504332; further: nearly all actives have a fitted effect of over 75% in size
Target sequence (Q96KQ7 913-1193 limits assumed): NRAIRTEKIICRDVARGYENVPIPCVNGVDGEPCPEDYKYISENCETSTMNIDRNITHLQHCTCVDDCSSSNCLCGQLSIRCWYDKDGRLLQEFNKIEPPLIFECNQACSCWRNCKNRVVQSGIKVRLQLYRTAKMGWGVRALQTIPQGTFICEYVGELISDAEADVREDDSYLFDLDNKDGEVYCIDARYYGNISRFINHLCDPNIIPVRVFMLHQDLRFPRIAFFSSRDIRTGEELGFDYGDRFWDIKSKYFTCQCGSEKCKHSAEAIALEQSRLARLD
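AlphaScreen read-out: biotin-H3K9 peptide (500 nM) methylation by 20 nM enzyme with 20 uM SAM, 2 h at room temperature after 15 min compound preincubation; anti-monomethyl H3K9 antibody plus donor/acceptor beads, 10 min dark.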
Mm-Cpn inhibitor = M. maripaludis TRiC chaperonin inhibition | AID 504842 | hit rate 0.031% among 330,000 | purified Mm-Cpn ATPase, ADP Transcreener TR-FRET | Potency, µM (doses to about 76.9 µM), actives largely listed as inhibitors; further: nearly all actives have a fitted effect of over 80% in size
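Quantitative HTS used 25 nM Mm-CPN and 10 uM ATP in magnesium/KCl Tris buffer, pH 7.4, with 1 mM DTT. Hydrolysis ran 30 min at 37°C; ADP was read by HTRF.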
Numbers stand for hits; i = inactive; ? = inconclusive; nt = no result shown; ! = a repeat was not active; [ ] = remark or other dose. Hits are enriched below; roughly 10% of the tested compounds scored in any of these assays. Unless noted, the call rests on the fitted dose curve; in most records, active means well fitted curve in the direction sought with a large enough effect; inconclusive means small, poorly fitted or top-dose-only effect, or another doubt; inactive means no such curve, though single readings can be large; an effect the other way counts as inactive or inconclusive.

SMILES	CCT chaperon mod	PLK1 PBD block	VDR inhibitor	Sfp inh	G9a block	Mm-Cpn inhibitor
O=C(Nc1cc(F)ccc1F)C1CCN(c2nc3ccccc3n3cccc23)CC1	nt	nt	i	nt	?	nt
CCOc1cc(/C=C2\N=C(SCC)SC2=O)cc([N+](=O)[O-])c1OC(C)=O	i	27µM	i	?	10µM	i
Cc1cc(/C=C2\C(=N)N3C(SCc4ccccc4)=NSC3=NC2=O)c(C)n1Cc1ccccc1	i	i	i	i	i	i
CC(C)(C)N1C(=O)[C@@H]2[C@H]3C(=CC[C@H]2C1=O)C(=O)[C@H]1O[C@H]1[C@H]3O	nt	nt	nt	i	nt	nt
COC(=O)c1ccccc1NC(=O)c1ccc2c(c1)CCN2S(=O)(=O)c1ccc(Cl)cc1	nt	nt	i	nt	i	nt
CCCCNC(=O)C1CCN(C(=O)N2CC(C)Oc3ccc(Cl)cc32)CC1 (stereo unspecified)	nt	nt	i	nt	8.9µM	nt
COc1ccc(N2CCN(C3CCCN(Cc4ccc(F)cc4Cl)C3)CC2)cc1 (stereo unspecified)	i	i	i	i	70.8µM	i
CNc1ccccc(C(=O)/C=C/c2ccccc2OC)c1=O	i	i	?	32µM	4.5µM	?
Cc1ccc(NC(=O)CSc2nc(-c3ccco3)nc3cc(=O)[nH]n23)cc1C	nt	nt	i	nt	?	nt
Cc1cc(C)c(S(=O)(=O)Nc2ccc(-c3ccc(N4CCCCC4)nn3)cc2)cc1C	nt	nt	i	nt	i	nt
COc1cccc(C(=O)Nc2ccc(-n3nncc3-c3ccccc3)cc2)c1OC	nt	nt	i	nt	i	nt
S=c1[nH]nc(-c2ccc3ccccc3n2)n1-c1cc(Cl)cc(Cl)c1	i	i	i	i	?	i
CCOc1ccc(NC(=O)NC(CC)Cn2nnc3ccccc3c2=O)cc1 (stereo unspecified)	nt	nt	i	nt	i	nt
CCCNC(=O)OC[C@@H]1O[C@H](CCO/N=C2\c3cc(OC)ccc3O[C@H](c3cccc(OC)c3)[C@H]2O)C=C[C@@H]1Oc1ccc(OC)cc1	nt	nt	nt	i	nt	nt
CCOc1cc(N2CCOCC2)c(OCC)cc1NC(=O)c1cc(S(=O)(=O)N2CCOCC2)ccc1Cl	i	i	i	nt	50.1µM	i
Cc1cc(C)c(Nc2cc(S(=O)(=O)O)c(N)c3c2C(=O)c2ccccc2C3=O)c(C)c1	i	24µM	?	50µM	2.8µM	i
Cc1cccc(C)c1OCCN1CCCC1	i	i	i	i	25µM	i
CC(=O)Nc1cccc(CCc2nc3ccccc3[nH]2)c1	i	?	70.8µM	i	i	i
O=C(C1CCCN(Cc2ccncc2)C1)N1CCc2ccccc2C1 (stereo unspecified)	i	i	i	?	13µM	i
CCCn1nnc(NC(=S)NC(=O)C(C)(C)C)n1	i	i	i	50µM	2.2µM	i
CN1C(=O)C(c2nnc(Nc3cccc4ccccc34)s2)C2CC1(C)Oc1ccccc12 (stereo unspecified)	i	i	i	i	44.7µM	i
N#Cc1ccc(NC(=O)COC(=O)CCc2nc3ccccc3c(=O)[nH]2)cc1	i	i	i	i	50µM	i
Cc1ccc(-n2ccnc2SCC(=O)N(CC(C)C)C2CCS(=O)(=O)C2)c(C)c1 (stereo unspecified)	i	11µM	?	i	nt	i
CCCN(C(=O)c1cn(C)c(=O)c2cc(OC)c(OC)cc12)c1ccc(CC)cc1	nt	nt	i	nt	i	nt
Cc1ccccc1-n1nnnc1SC1CCOC1=O (stereo unspecified)	i	i	i	i	i	i
SMILES	CCT chaperon mod	PLK1 PBD block	VDR inhibitor	Sfp inh	G9a block	Mm-Cpn inhibitor
CC(C)CC1(C(=O)NCC2CC2)C=CCN1C(=O)c1ccccc1 (stereo unspecified)	nt	nt	nt	i	nt	nt
COc1ccc(N(CC(=O)N2CCOCC2)S(C)(=O)=O)c(OC)c1	i	21.2µM	?	i	i	i
CCOc1c(OC(C)=O)ccc(/C=C2\N=C(SCC)SC2=O)c1[N+](=O)[O-]	i	30µM	?	i	nt	i
COCCc1ccc(OC[C@H](O)CNC(C)C)cc1	nt	nt	i	i	i[12.7 µM]	nt
CN1CCN(CC(=O)N2c3ccccc3C(=O)Nc3cccnc32)CC1	nt	nt	i	i	29.9µM!	i
CCc1nnc2c3ccccc3nc(Nc3ccc(F)cc3C)n12	nt	nt	i	nt	i	nt
O=C(Cn1ccn(-c2ccc(F)cc2)c(=O)c1=O)Nc1ccc(F)cc1	nt	nt	i	nt	i	nt
COCc1cc(S(=O)c2ccc(Cl)cc2)nc(C)n1 (stereo unspecified)	i	5.3µM	50µM	79µM	?	i
O=C(O)c1ccc2c(=O)n(-c3ccc(F)cc3)c(=S)[nH]c2c1	i	i	i	?	?	i
CS(=O)(=O)n1nc(OC(=O)c2cc(Br)ccc2Cl)cc1N	i	11µM	?	?	32µM	i
O=C(NCCCc1nc2ccccc2n1Cc1ccc(Cl)cc1)c1ccco1	nt	nt	i	nt	i	nt
Cc1ccccc1NC(=O)c1ccc2c(O)c(S(=O)(=O)c3ccccc3)c(=O)[nH]c2c1	i	i	i	i	50.1µM!	i
Cc1cc(OCc2n[nH]c(=S)n2-c2ccccc2)ccc1Cl	i	i	i	i	nt	i
Cc1oc2ncn(CC(C)C)c(=O)c2c1C(=O)N(CCN(C)C)Cc1ccccc1	nt	nt	i	nt	i	nt
Cc1cc(C)cc(NC(=O)Cn2ncn3c(cc4ccccc43)c2=O)c1	i	i	i	i	i	i
O=C(CSc1ccc2nc(-c3ccccc3)cn2n1)Nc1cccc(F)c1	nt	nt	i	nt	i	nt
COC(=O)[C@@H](NC(=O)O[C@H]1C(=O)c2cc(OC)ccc2O[C@@H]1c1ccc(OC)c(Br)c1)C(C)C	nt	nt	i	i	nt	nt
NS(=O)(=O)c1ccc(NC(=S)N2CCN(C(=O)C3CCCO3)CC2)cc1 (stereo unspecified)	i	10.6µM	?	i	i	i
O=C(CCCN1C(=O)/C(=C/c2ccccc2Cl)SC1=S)Nc1ccccn1	i	i	i	i	13µM	i
C[C@@H]1[C@H](c2ccccc2)Oc2ccc(Cl)cc2S(=O)(=O)N1CC1CCCN1C(=O)OC(C)(C)C (stereo partly specified)	i	24µM	?	nt	nt	nt
Cc1ccccc1CNC(=O)Cc1csc2ccccc12	nt	nt	i	nt	i	nt
COc1ccc(CNC(=O)CCNS(=O)(=O)c2ccc3c(c2)CCCC(=O)N3)cc1	nt	nt	i	nt	i	nt
COc1cccc(C(=O)N2CCN(Cc3cc(Br)ccc3OC)CC2)c1	i	i	i	i	22µM	i
c1ccc(-c2nnc3sc(Cc4cccs4)nn23)cc1	i	i	i	i	?	i
NC(=S)Nc1ccc2cn[nH]c2c1	i	i	i	i	i	i
O=C(O)c1ccccc1-c1ccccc1C(=O)Nc1cccc(Br)c1	i	i	i	i	45µM	i
CCOC(=O)C1CCN(S(=O)(=O)c2ccc3c(c2)N(C(C)=O)CC(C)S3)CC1 (stereo unspecified)	i	19µM	?	i	i	i
